# Measurements: article PMC7862700, “An all-to-all approach to the identification of sequence-specific readers for epigenetic DNA modifications on cytosine”
# Key:
# Assay in all cases: DAPPL (digital affinity profiling via proximity ligation, sequencing); 10 mM Tris-HCl pH 7.5, 50 mM NaCl, 1 mM DTT, 4% glycerol, room temperature, 30 min; GST-TFs on glutathione beads, 16-mer random dsDNA library, 0.1% formaldehyde crosslink after washing; high values mean tight binding
# Settings in all cases: protein: recombinant; tags: N-terminal GST; dsDNA, one strand shown
# FLI1 = target: T1, FLI1 (Homo sapiens, UniProt Q01543 1-452)
# T1 sequence: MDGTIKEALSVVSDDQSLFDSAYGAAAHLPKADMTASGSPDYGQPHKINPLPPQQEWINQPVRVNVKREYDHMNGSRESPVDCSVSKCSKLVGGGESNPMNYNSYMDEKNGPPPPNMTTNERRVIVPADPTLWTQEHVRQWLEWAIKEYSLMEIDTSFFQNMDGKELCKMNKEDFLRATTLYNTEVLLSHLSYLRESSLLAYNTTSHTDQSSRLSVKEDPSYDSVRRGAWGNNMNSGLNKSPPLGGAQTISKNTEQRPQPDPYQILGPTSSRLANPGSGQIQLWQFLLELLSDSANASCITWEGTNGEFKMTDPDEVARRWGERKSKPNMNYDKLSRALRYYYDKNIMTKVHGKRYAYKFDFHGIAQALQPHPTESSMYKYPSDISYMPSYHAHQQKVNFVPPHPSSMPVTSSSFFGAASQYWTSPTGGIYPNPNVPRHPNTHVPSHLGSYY
# How it was run: (§1)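 Beads coated with glutathione captured GST-fused human transcription factors that had been expressed in yeast, and the factors were then given DNA barcodes and pooled with a tag-only sample. The pools were incubated with 200 nmole of a random double-stranded 16-mer DNA library in Tris/NaCl/DTT/glycerol buffer for 30 min at room temperature, washed, crosslinked with 0.1% formaldehyde and proximity-ligated with BsaI/T4 ligase at 37 °C for 1 h. PCR amplification and Illumina NextSeq500 sequencing came last. Binding signal is each hexamer's read frequency for a factor divided by its frequency for the tag-only sample.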
# ELK1 = target: T2, ELK1 (Homo sapiens, UniProt P19419 1-428)
# T2 sequence: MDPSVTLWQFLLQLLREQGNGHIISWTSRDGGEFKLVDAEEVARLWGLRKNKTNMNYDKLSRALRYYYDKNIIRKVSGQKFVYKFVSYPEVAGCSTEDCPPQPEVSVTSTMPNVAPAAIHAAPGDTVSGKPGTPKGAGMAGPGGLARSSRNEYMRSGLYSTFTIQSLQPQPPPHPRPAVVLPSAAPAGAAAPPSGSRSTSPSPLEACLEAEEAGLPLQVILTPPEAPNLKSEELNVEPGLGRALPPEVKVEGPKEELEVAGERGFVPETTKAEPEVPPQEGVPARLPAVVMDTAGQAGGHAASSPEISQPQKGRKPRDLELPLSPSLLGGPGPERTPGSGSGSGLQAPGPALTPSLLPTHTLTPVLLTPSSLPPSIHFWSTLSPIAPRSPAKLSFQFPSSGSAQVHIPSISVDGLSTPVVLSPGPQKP
# How it was run: as §1
# GABPA = target: T3, GABPA (Homo sapiens, UniProt Q06546 1-454)
# T3 sequence: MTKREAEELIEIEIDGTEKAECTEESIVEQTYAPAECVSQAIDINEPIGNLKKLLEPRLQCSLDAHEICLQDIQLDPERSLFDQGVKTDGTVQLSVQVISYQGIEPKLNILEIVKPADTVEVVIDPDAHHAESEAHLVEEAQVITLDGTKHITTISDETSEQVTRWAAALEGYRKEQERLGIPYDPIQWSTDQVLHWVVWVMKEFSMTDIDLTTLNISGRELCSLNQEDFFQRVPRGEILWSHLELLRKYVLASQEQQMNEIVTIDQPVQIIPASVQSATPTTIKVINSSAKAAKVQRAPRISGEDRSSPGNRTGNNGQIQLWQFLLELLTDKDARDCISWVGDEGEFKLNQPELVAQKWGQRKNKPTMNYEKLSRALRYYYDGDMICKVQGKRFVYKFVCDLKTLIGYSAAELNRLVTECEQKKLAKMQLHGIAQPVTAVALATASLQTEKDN
# How it was run: as §1
# ERG = target: T4, ERG (Homo sapiens, UniProt P11308 1-479)
# T4 sequence: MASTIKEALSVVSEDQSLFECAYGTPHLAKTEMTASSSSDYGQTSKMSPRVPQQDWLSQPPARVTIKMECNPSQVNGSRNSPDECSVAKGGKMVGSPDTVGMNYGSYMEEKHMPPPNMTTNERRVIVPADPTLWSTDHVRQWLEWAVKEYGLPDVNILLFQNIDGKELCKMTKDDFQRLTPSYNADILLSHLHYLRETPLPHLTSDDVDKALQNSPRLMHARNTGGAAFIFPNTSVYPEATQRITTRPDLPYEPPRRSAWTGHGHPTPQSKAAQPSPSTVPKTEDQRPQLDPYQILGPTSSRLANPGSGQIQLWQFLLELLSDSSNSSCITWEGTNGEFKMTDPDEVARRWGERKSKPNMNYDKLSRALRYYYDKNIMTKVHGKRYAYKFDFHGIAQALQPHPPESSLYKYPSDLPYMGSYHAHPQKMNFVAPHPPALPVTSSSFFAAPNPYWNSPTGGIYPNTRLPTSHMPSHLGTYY
# How it was run: as §1
# ELF1 = ELF1 (Homo sapiens, UniProt P32519 1-619)
# Chain of ELF1 (P32519 whole entry): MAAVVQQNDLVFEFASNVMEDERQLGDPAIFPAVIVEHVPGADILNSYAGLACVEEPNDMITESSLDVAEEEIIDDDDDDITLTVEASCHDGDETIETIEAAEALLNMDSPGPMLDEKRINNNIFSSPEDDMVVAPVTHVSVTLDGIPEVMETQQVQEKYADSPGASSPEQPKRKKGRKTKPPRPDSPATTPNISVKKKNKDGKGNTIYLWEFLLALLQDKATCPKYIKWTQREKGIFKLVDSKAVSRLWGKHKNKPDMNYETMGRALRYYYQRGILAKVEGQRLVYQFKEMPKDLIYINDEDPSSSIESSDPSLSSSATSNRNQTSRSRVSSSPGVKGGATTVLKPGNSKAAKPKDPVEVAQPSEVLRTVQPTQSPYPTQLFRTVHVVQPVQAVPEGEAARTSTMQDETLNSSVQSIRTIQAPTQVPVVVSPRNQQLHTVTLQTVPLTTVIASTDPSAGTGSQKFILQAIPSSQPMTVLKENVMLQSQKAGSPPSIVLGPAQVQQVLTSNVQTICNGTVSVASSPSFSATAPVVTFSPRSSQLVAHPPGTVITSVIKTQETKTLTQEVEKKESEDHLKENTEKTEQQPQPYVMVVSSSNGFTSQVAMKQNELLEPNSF
# How it was run: as §1
# EHF = target: T5, EHF (Homo sapiens, UniProt Q9NZC4 1-300)
# T5 sequence: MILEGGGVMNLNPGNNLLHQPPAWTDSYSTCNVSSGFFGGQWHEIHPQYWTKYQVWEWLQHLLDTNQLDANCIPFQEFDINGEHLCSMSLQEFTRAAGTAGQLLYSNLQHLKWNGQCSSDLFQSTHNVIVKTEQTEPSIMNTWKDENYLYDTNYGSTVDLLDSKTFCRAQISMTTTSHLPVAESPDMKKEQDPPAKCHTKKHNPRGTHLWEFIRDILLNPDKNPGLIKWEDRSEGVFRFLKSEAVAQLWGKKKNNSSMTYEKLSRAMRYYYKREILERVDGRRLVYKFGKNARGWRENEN
# How it was run: as §1
# SPI1 = SPI1 (Homo sapiens, UniProt P17947 1-270)
# How it was run: as §1
# SPIB = SPIB (Homo sapiens, UniProt Q01892 1-262)
# Chain of SPIB (Q01892 whole entry): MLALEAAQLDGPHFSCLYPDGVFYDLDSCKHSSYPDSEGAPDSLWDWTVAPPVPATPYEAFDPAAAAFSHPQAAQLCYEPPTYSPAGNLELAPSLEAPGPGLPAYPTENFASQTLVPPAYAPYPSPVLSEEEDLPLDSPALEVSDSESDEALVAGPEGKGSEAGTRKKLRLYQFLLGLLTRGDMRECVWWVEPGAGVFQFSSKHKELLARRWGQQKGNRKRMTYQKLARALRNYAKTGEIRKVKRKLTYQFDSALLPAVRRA
# How it was run: as §1
# ELK3 = target: T6, ELK3 (Homo sapiens, UniProt P41970 1-407)
# T6 sequence: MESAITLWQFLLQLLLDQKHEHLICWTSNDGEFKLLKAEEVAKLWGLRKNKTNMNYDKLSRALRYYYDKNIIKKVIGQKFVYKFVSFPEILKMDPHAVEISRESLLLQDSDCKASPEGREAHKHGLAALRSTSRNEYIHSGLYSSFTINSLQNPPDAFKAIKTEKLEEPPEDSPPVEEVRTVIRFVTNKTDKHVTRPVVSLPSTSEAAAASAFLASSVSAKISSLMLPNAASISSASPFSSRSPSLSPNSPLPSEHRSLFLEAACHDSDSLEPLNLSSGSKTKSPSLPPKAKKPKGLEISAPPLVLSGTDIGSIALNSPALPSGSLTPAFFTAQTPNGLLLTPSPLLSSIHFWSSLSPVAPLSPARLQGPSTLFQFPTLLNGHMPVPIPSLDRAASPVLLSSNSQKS
# How it was run: as §1
# FEV = target: T7, FEV (Homo sapiens, UniProt Q99581 1-238)
# T7 sequence: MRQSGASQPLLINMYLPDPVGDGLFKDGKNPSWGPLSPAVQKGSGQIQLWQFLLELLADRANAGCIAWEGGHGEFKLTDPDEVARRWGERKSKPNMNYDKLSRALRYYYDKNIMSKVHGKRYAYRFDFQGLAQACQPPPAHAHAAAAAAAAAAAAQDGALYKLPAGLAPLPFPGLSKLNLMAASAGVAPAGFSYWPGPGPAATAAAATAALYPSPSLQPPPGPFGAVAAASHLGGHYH
# How it was run: as §1
# ETV5 = ETV5 (Homo sapiens, UniProt P41161 1-510)
# Chain of ETV5 (P41161 whole entry): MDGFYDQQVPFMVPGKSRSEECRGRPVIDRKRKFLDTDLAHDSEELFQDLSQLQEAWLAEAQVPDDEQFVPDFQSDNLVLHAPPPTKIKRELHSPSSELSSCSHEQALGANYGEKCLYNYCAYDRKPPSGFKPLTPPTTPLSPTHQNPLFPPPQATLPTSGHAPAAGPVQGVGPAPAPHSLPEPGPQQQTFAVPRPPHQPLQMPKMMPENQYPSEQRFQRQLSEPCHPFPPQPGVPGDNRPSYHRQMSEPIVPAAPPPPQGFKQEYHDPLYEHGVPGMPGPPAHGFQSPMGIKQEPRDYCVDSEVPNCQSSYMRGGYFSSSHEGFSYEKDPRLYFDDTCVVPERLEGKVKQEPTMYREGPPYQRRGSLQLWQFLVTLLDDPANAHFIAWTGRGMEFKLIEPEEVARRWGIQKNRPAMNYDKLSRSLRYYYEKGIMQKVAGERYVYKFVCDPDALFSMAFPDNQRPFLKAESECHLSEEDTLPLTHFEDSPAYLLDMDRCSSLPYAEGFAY
# How it was run: as §1
# SPIC = target: T8, SPIC (Homo sapiens, UniProt Q8N5J4 1-248)
# T8 sequence: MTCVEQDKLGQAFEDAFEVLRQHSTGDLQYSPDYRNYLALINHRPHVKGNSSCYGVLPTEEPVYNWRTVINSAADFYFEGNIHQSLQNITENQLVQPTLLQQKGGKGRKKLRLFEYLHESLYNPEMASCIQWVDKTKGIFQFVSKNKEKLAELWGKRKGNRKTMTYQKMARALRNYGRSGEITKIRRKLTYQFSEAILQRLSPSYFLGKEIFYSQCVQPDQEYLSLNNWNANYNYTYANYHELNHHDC
# How it was run: as §1
# ELF4 = ELF4 (Homo sapiens, UniProt Q99607 1-663)
# Chain of ELF4 (Q99607 whole entry): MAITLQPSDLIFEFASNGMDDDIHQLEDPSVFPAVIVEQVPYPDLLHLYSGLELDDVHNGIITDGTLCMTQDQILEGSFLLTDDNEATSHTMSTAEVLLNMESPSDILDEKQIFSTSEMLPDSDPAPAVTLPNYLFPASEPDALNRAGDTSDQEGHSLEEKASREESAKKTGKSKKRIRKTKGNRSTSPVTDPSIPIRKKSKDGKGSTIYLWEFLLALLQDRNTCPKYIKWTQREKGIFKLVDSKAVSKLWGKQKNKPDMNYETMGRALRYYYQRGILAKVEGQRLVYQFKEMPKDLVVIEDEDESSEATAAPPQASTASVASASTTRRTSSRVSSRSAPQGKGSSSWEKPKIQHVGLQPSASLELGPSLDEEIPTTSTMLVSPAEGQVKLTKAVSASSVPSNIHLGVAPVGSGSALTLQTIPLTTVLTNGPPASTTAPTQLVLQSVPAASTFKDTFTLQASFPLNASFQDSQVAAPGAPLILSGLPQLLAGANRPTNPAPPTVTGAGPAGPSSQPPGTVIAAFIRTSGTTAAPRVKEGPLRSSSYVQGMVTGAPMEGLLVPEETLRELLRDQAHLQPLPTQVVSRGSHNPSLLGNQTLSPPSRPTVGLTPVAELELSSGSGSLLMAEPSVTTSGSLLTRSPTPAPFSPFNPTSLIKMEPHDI
# How it was run: as §1
# ELK4 = target: T9, ELK4 (Homo sapiens, UniProt P28324-2 1-405)
# T9 sequence: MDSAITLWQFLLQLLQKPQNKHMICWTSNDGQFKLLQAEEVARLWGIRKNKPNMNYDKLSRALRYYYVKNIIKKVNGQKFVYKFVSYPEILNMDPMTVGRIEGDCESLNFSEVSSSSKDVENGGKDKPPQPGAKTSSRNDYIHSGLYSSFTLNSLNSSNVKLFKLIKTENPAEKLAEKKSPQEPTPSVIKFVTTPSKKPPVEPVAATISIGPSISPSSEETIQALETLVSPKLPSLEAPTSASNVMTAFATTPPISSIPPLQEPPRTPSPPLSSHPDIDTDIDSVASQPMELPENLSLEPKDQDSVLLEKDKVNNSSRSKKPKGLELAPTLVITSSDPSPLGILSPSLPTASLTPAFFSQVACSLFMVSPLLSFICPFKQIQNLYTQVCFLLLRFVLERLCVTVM
# How it was run: as §1
# ETV2 = target: T10, ETV2 (Homo sapiens, UniProt O00321 1-342)
# T10 sequence: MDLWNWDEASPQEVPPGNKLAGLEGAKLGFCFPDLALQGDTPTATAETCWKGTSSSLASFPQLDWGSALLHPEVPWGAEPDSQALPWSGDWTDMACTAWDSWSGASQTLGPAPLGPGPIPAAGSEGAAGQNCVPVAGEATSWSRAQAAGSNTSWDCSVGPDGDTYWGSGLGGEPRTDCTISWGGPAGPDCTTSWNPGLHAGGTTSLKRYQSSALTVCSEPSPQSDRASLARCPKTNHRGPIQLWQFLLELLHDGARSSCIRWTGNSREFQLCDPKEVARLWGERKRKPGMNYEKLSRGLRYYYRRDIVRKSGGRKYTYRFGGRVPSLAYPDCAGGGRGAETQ
# How it was run: as §1
# ELF3 = target: T11, ELF3 (Homo sapiens, UniProt P78545 1-371)
# T11 sequence: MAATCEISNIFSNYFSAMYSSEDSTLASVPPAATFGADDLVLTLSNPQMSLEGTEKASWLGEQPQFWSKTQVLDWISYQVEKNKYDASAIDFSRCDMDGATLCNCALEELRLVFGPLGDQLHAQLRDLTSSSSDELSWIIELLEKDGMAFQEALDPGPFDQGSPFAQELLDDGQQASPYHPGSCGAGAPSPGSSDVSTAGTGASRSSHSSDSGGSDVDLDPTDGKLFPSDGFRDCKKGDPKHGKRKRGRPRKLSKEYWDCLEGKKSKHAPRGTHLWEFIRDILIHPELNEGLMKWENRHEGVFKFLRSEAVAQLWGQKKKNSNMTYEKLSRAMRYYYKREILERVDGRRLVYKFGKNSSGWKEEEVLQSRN
# How it was run: as §1
# ETV1 = ETV1 (Homo sapiens, UniProt P50549 1-477)
# Chain of ETV1 (P50549 whole entry): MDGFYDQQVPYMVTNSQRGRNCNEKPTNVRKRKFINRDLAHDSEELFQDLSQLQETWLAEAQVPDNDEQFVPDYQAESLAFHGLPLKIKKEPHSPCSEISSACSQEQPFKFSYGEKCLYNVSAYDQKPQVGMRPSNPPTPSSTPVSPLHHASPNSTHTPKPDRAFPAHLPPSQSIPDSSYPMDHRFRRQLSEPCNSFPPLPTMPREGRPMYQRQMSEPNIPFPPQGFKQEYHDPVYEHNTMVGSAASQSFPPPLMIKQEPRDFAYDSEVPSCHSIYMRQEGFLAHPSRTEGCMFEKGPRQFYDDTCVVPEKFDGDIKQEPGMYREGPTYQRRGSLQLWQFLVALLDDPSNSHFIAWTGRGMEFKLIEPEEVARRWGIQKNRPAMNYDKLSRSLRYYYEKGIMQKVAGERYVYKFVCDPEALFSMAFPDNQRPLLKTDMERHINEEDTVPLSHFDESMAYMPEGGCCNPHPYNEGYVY
# How it was run: as §1
Sequence,binding signal (FLI1),binding signal (ELK1),binding signal (GABPA),binding signal (ERG),binding signal (ELF1),binding signal (EHF),binding signal (SPI1),binding signal (SPIB),binding signal (ELK3),binding signal (FEV),binding signal (ETV5),binding signal (SPIC),binding signal (ELF4),binding signal (ELK4),binding signal (ETV2),binding signal (ELF3),binding signal (ETV1)
TGTCCA,"1.18 fold enrichment (6-mer frequency, TF over GST control)","1.18 fold enrichment (6-mer frequency, TF over GST control)","1.1 fold enrichment (6-mer frequency, TF over GST control)","1.19 fold enrichment (6-mer frequency, TF over GST control)","1.19 fold enrichment (6-mer frequency, TF over GST control)","1.16 fold enrichment (6-mer frequency, TF over GST control)","1.08 fold enrichment (6-mer frequency, TF over GST control)","1.13 fold enrichment (6-mer frequency, TF over GST control)","1.14 fold enrichment (6-mer frequency, TF over GST control)","1.11 fold enrichment (6-mer frequency, TF over GST control)","1.15 fold enrichment (6-mer frequency, TF over GST control)","1.17 fold enrichment (6-mer frequency, TF over GST control)","1.16 fold enrichment (6-mer frequency, TF over GST control)","1.11 fold enrichment (6-mer frequency, TF over GST control)","1.3 fold enrichment (6-mer frequency, TF over GST control)","1.06 fold enrichment (6-mer frequency, TF over GST control)","1.04 fold enrichment (6-mer frequency, TF over GST control)"
GTTTTG,"1.19 fold enrichment (6-mer frequency, TF over GST control)","1.17 fold enrichment (6-mer frequency, TF over GST control)","1.2 fold enrichment (6-mer frequency, TF over GST control)","1.25 fold enrichment (6-mer frequency, TF over GST control)","1.23 fold enrichment (6-mer frequency, TF over GST control)","1.15 fold enrichment (6-mer frequency, TF over GST control)","1.2 fold enrichment (6-mer frequency, TF over GST control)","1.23 fold enrichment (6-mer frequency, TF over GST control)","1.11 fold enrichment (6-mer frequency, TF over GST control)","1.16 fold enrichment (6-mer frequency, TF over GST control)","1.28 fold enrichment (6-mer frequency, TF over GST control)","1.34 fold enrichment (6-mer frequency, TF over GST control)","1.18 fold enrichment (6-mer frequency, TF over GST control)","1.22 fold enrichment (6-mer frequency, TF over GST control)","1.26 fold enrichment (6-mer frequency, TF over GST control)","1.03 fold enrichment (6-mer frequency, TF over GST control)","1.25 fold enrichment (6-mer frequency, TF over GST control)"
